Screening data as filed in PubChem.
The entries come from a sample that favours hits as a whole.
SF1 inhibitor = SF-1 (human) inhibition; Q13285; CHO-K1 Gal4-SF-1 LBD luciferase reporter; inhibition, % at 10 µM; 65,000 compounds, 0.55% hits; AID 525;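 active means inhibition above the mean inhibition of all tested compounds plus 3 SD, cut at about 48% in these data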;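 further: 0% = SF-1 transfected cells with DMSO and 100% = mock-transfected cells lacking SF-1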
Target sequence (Q13285 whole entry, looked up, the tested form may be a part): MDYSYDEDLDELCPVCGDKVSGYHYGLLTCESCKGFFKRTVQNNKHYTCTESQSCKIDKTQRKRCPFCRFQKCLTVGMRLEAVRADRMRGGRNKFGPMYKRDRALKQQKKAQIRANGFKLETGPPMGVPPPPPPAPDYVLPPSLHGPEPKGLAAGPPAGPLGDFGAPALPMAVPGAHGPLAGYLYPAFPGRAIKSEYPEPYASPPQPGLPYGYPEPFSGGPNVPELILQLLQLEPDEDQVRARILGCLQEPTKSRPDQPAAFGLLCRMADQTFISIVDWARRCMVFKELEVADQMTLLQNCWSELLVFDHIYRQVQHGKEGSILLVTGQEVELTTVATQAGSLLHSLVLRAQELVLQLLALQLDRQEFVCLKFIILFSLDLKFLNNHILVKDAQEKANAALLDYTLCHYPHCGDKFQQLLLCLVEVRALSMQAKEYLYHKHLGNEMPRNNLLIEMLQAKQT
* = called active by the depositor.

O=S(=O)(NC1CCCCC1)c1cccc(-c2nnc(-c3ccccc3)o2)c1 was read as SF1 inhibitor 8.
`CC(C)CCSc1nc(N)c(C#N)cc1C#N` gave SF1 inhibitor -3.
Screening CCOc1cc(C(=O)CSc2nnc(CNc3ccc(Cl)cc3)o2)ccc1NC(=O)CC returned SF1 inhibitor 56*.
`COC(=O)c1cc(OC)c(OCc2cc(C(=O)OC)oc2C)c(OC)c1` gave SF1 inhibitor 3.
Screening CN(C)CCOC(=O)C1(c2ccccc2)CCOCC1 returned SF1 inhibitor -24.
For Cc1ccc(-c2nc(CS(=O)CC(=O)NCc3ccccn3)c(C)o2)cc1 (stereo not given) the results were SF1 inhibitor -1.
For CCOC(=O)c1cnn(-c2nc(SC)nc3sc4c(c23)CCC4)c1N the results were SF1 inhibitor -3.
`Nc1c(C(=O)Nc2ccc3c(c2)OCCO3)nnn1CCc1ccccc1` gave SF1 inhibitor -92.
`CC(C)OC(=O)CSc1nnnn1-c1ccc2c(c1)OCCO2` gave SF1 inhibitor -69.
`O=C(CN1C(=O)NC2(CCCCCC2)C1=O)c1ccc2c(c1)OCCO2` gave SF1 inhibitor -89.
Screening O=C(COC(=O)CSCC(=O)N1CCCCC1)Nc1ccc(Cl)cc1 returned SF1 inhibitor 5.
C/C(Cl)=C\Cn1c(NCCc2ccccc2)nc2c1c(=O)n(C)c(=O)n2C was read as SF1 inhibitor 62*.
`CN(C)c1ccc2c(c1)OC(N)=C(C#N)C2c1cccc(F)c1` (stereo not given) gave SF1 inhibitor 56*.
Screening O=S(=O)(NCc1cn2ccsc2n1)c1ccc(Oc2ccccc2)cc1 returned SF1 inhibitor 52*.
For CC(NC(=O)Nc1nnc(C(F)(F)F)s1)(C(F)(F)F)C(F)(F)F the results were SF1 inhibitor 94*.
O=C(Nc1ccc2c(c1)OCO2)C1COc2ccccc2O1 (stereo not given) was read as SF1 inhibitor -11.
`CN(C(=O)c1cccc(N2C(=O)C3CC=CCC3C2=O)c1)C1CCCCC1` (stereo not given) gave SF1 inhibitor -6.
For COc1ccccc1-c1nnc2sc(-c3ccc(N(C)C)cc3)nn12 the results were SF1 inhibitor 64*.
CN(C(=O)C12CC3CC(CC(C3)C1)C2)C1CCS(=O)(=O)C1 (stereo not given) was read as SF1 inhibitor 16.
For CCC(=O)Nc1ccc(-c2nnc(-c3ccccc3)o2)cc1 the results were SF1 inhibitor -34.
Screening O=c1cc(N2CCN(c3cccc(Cl)c3)CC2)[nH]c(=O)n1C1CCCCC1 returned SF1 inhibitor 80*.
Screening O=C(Nc1ccc(F)cc1F)c1noc2c1CCC2 returned SF1 inhibitor -28.
O=C(NCc1ccco1)Nc1ccc(Br)cc1Cl was read as SF1 inhibitor -60.
For CCOc1ccc(S(=O)(=O)N(CC(=O)O)c2ccc(C)cc2)cc1 the results were SF1 inhibitor -17.
`COc1ccc2c(c1)[nH]c1c(N3CCN(Cc4ccc5c(c4)OCO5)CC3)ncnc12` gave SF1 inhibitor 74*.
Screening O=C(CS(=O)(=O)c1ccccc1)c1ccc2c(c1)OCCO2 returned SF1 inhibitor -52.
CC(=O)Cc1nsc(Nc2ccc3c(c2)OCCO3)n1 was read as SF1 inhibitor -67.
For CC(=O)NCCc1nc2ccccc2n1Cc1ccccc1 the results were SF1 inhibitor 32.
`Cc1ccc2nc3c(cc(C#N)c(=O)n3CC3CCCO3)c(=O)n2c1` (stereo not given) gave SF1 inhibitor -2.
Screening CC1(C)CNC(=O)c2sc(N3CCOCC3)nc2C1 returned SF1 inhibitor -4.
`COC(=O)c1cc(OC)c(OC)cc1NC(=O)CSc1nnnn1Cc1ccccc1` gave SF1 inhibitor -16.
COCc1cc(CN2CCCC2)c(O)c2ncccc12 was read as SF1 inhibitor 50*.
For Cc1occc1C(=O)Nc1ccc2c(c1)CCC2 the results were SF1 inhibitor -75.
Cc1ccccc1-c1nnc(-c2ccc(Br)cc2)o1 was read as SF1 inhibitor -77.
Screening CCn1ccnc1C(O)c1cccc(OC)c1OC (stereo not given) returned SF1 inhibitor -8.
Screening CC(=O)Cc1nsc(NC(=O)c2cc(-c3cccc(C(F)(F)F)c3)oc2C)n1 returned SF1 inhibitor -2.
O=C1CCCC2=C1C(c1ccco1)Nc1ccc3ccccc3c12 (stereo not given) was read as SF1 inhibitor 4.
For CN=Cc1cc(-c2ccccc2)sc1O the results were SF1 inhibitor -56.
COc1ccc([C@@H]2Sc3ccccc3N(CCN(C)C)C(=O)[C@@H]2OC(C)=O)cc1 was read as SF1 inhibitor -6.
For O=C(Nc1nccs1)c1ccc(Cl)s1 the results were SF1 inhibitor -58.
COc1ccc(-c2nc(N3CCOCC3)nc3nn4c(C)c(CCC(=O)O)c(C)nc4c23)cc1 was read as SF1 inhibitor 4.
`CCN(C(=O)c1ccc(C(C)(C)C)cc1)c1nnc(Cn2nnc3ccccc32)s1` gave SF1 inhibitor 69*.
`CC1CCCCN1CCNC(=O)CN1C(=O)COc2ccccc21` (stereo not given) gave SF1 inhibitor 7.
For CC(=O)c1c(NCCc2ccccc2)cc(C)oc1=O the results were SF1 inhibitor 8.
Screening CCc1ccc(-c2nc(CSCC(=O)NCCCN3CCCC3=O)c(C)o2)cc1 returned SF1 inhibitor 63*.
Screening O=c1oc2ccccc2cc1NCc1ccccc1O returned SF1 inhibitor -8.
`O=C(CCC1CCCC1)N1CCN(C2CCCC2)CC1` gave SF1 inhibitor 8.
Screening O=c1[nH]c(N2CCOCC2)nc2ncn(Cc3ccccc3)c12 returned SF1 inhibitor 17.
CCOc1ccccc1N(CC(=O)Nc1ccc(C)cc1)S(C)(=O)=O was read as SF1 inhibitor 2.
For CC1CCN(CCCNC(=O)c2ccc(CS(=O)(=O)Cc3ccccc3F)o2)CC1 the results were SF1 inhibitor -8.
For NC(=O)c1ccsc1NC(=O)COc1ccccc1 the results were SF1 inhibitor -68.
Cc1ccc(-n2c(=O)cc(N3CCCCCC3)[nH]c2=O)cc1 was read as SF1 inhibitor -6.
c1ccc(-n2ncc3c(NCc4ccco4)ncnc32)cc1 was read as SF1 inhibitor -77.
`c1coc(-c2nnc(NC3=NCCC3)o2)c1` gave SF1 inhibitor -61.
`c1csc(CSc2nc3ccccc3s2)c1` gave SF1 inhibitor -52.
Screening CS(=O)(=O)N1CCN(c2ccccc2NC(=O)Cc2ccccc2)CC1 returned SF1 inhibitor 1.
O=S(=O)(NCCSc1nnnn1-c1ccccc1)c1cccs1 was read as SF1 inhibitor -54.
`CCn1cc(Br)c(C(=O)Nc2cccc(SC)c2)n1` gave SF1 inhibitor -50.
For CN(C)c1oc(-c2ccc(OCc3ccccc3)cc2)nc1C#N the results were SF1 inhibitor -61.
Screening CC(=O)c1sc(Nc2nc3ccc(F)cc3s2)nc1C returned SF1 inhibitor -53.
Screening COc1cccc(-c2nnc(SCC(=O)N3CCCC3=O)n2-c2ccccc2)c1 returned SF1 inhibitor -3.
`CCN(CC)CCn1c(NCc2cccc(OC)c2)nc2ccccc21` gave SF1 inhibitor 3.
`Cc1cnc(NC(=O)COc2ccccc2Cl)s1` gave SF1 inhibitor 60*.
